Results on 40 compounds are retold here after PubChem BioAssay (Tox21).

Active and inactive are the calls of the source. Where a call stands in place of a potency, no number is given. Calls follow the shape of the dose curve; as a rule, active = well fitted curve in the direction sought with a large enough effect in the repeat runs; inconclusive = weak or mixed curves; inactive = flat fitted curve, though single readings scatter.

This experiment can be described thus: qHTS assay to test for compound auto fluorescence at 590 nm (red) in HEK293 cells (AID 720679). As to conditions: red autofluorescence 540/590 nm; series mostly up to 91.3 µM. The source says:
National Center for Advancing Translational Sciences [NCATS]
NIH Chemical Genomics Center [NCGC]
U.S. Environmental Protection Agency [EPA]
National Institutes of Environmental Health Sciences [NIEHS]
National Toxicology Program [NTP]
U.S. Food and Drug Administration [FDA]
Compound auto fluorescence often interferes with screening of the compound library against various biological targets and signaling pathways. Some of these compounds may have fluorophoric properties. Such properties may interfere with the assay outputs resulting in false positives and/or negatives. To decrease such complications and ensure the compound activities are relevant in terms of biological response, the Tox21 10K compound library was screened for auto fluorescence.
From the fluorophores used as reporter signals in our screening assays, the auto fluorescence equivalencies of compounds against three fluorophores have been evaluated: Triamterene, Fluorescein and Rose Bengal sodium for blue, green and red fluorescence, respectively. The fluorescence intensities were measured using Excitation/Emission wavelengths at 405/460nm, 485/535nm and 540/590nm for blue, green and red labels, respectively. This assay includes the red fluorescence data.
Tox21 Assay Protocol Summary:
2,000 HEK293 cells in 5 uL of culture medium containing 10% dialyzed FBS per well were dispensed into black wall/clear bottom 1536-well plates using a Multidrop Combi Dispenser (Thermo Scientific). The assay plates were incubated for 4-5 hr at 37C to allow cell attachment to the well bottom, followed by the transfer of 23 nL compound or DMSO vehicle by a pintool work station (Kalypsys, San Diego, CA). After the assay plates were incubated overnight at 37C and 5% CO2, fluorescence intensities in the assay plates were measured by an Envision (PerkinElmer, Shelton, CT) plate reader using three labels for measuring blue, green and red fluorescence at […] 460, 535 and 590nm respectively.
For orientation: In qHTS, concentration-response curves come from the screen itself.
With `CN(Cc1cnc2nc(N)nc(N)c2n1)c1ccc(C(=O)N[C@@H](CCC(=O)O)C(=O)O)cc1`, the Potency result is “inactive”.

Regarding `CC[C@]12CCCN3CCc4c(n(c5ccccc45)[C@@](O)(C(=O)OC)C1)[C@@H]32`, the Potency result is “inactive”.

For the compound `C[C@]12C=CC(=O)C=C1CC[C@H]1[C@@H]3C[C@@H](O)[C@](O)(C(=O)CO)[C@@]3(C)C[C@H](O)[C@@]12F`, the Potency entry is “inactive”.

With `Nc1cc(Cl)c(N)c(Cl)c1`, the Potency result is “inactive”.

Regarding `COc1ccc(-c2coc3cc(O)cc(O)c3c2=O)cc1`, the Potency entry was “inactive”.

Take `CCC/C=C/C=O`: the Potency entry was “inactive”.

For `C[C@]12CC[C@@H]3c4ccc(O)cc4CC[C@H]3[C@@H]1CC[C@H]2O`, the Potency entry is “inactive”.

On to `C[C@]12CC[C@@H]3c4ccc(O)cc4CC[C@H]3[C@@H]1CC[C@@H]2O`, for which the Potency entry is “inactive”.

`ClC/C=C/CCl`: the Potency entry is “inactive”.

In the case of `c1ccc2c(c1)[nH]c1ccccc12`, the Potency result was “inactive”.

As for `Cc1ccc(C)c(O)c1`, the Potency entry was “inactive”.

`C/C=C/C(=O)N(CC)c1ccccc1C`: the Potency result is “inactive”.

In the case of `IC(I)I`, the Potency result is “inactive”.

On to `Cc1ccc(S(=O)(=O)NCl)cc1`, for which the Potency entry was “inactive”.

On to `FC(F)(F)C(Cl)Br` (stereo not given), for which the Potency entry is “inactive”.

Consider `C=CCNCC=C`, for which the Potency entry is “inactive”.

`[O-]/[N+](=N\O)c1ccccc1`: the Potency result was “inactive”.

With `CC(=O)Oc1ccc(C(c2ccc(OC(C)=O)cc2)c2ccccn2)cc1`, the Potency entry was “inactive”.

`Nc1ccc(O)c(N)c1`: the Potency result was “inactive”.

As for `CC(C)[N+](C)(CCOC(=O)C1c2ccccc2Oc2ccccc21)C(C)C`, the Potency result is “inactive”.

Regarding `CC(=O)O[C@]1(C(C)=O)CC[C@H]2[C@@H]3C=C(Cl)C4=CC(=O)CC[C@]4(C)[C@H]3CC[C@@]21C`, the Potency result is “inactive”.

With `O=C(O)c1cc(=O)[nH]c(=O)[nH]1`, the Potency result was “inactive”.

As for `O=C(CCCN1CCC(O)(c2ccc(Cl)cc2)CC1)c1ccc(F)cc1`, the Potency entry is “inactive”.

For `Cc1ccc(N)c([N+](=O)[O-])c1`, the Potency result is “inactive”.

Consider `CCCCCCCCCCCCO`, for which the Potency result was “inactive”.

`CC1(C)C(C=C(Cl)Cl)C1C(=O)OCc1cccc(Oc2ccccc2)c1` (stereo not given): the Potency result was “inactive”.

Take `CC1(C)OC(=O)NC1=O`: the Potency entry was “inactive”.

Take `CC(=O)Oc1c(C)c(C)c2c(c1C)CC[C@@](C)(CCC[C@H](C)CCC[C@H](C)CCCC(C)C)O2`: the Potency entry was “inactive”.

For `C[N+](C)(C)CCO`, the Potency entry is “inactive”.

As to `CCCOCCO`, the Potency result was “inactive”.

`CC(=O)OC(C)C`: the Potency result was “inactive”.

Consider `CCc1cccc2c3c([nH]c12)C(CC)(CC(=O)O)OCC3` (stereo not given), for which the Potency entry is “inactive”.

For `Cc1ccc(C(C)(C)C)c(O)c1`, the Potency result is “inactive”.

For the compound `C=CCCCCCCCCCC`, the Potency entry is “inactive”.

As to `CCCCCCOCCOCCO`, the Potency result was “inactive”.

As to `OC[C@H]1O[C@@H]2O[C@H]3[C@H](O)[C@@H](O)[C@@H](O[C@H]4[C@H](O)[C@@H](O)[C@@H](O[C@H]5[C@H](O)[C@@H](O)[C@@H](O[C@H]6[C@H](O)[C@@H](O)[C@@H](O[C@H]7[C@H](O)[C@@H](O)[C@@H](O[C@H]1[C@H](O)[C@H]2O)O[C@@H]7CO)O[C@@H]6CO)O[C@@H]5CO)O[C@@H]4CO)O[C@@H]3CO`, the Potency entry was “inactive”.

As for `Oc1ccc(C(c2ccc(O)cc2)C(Cl)(Cl)Cl)cc1`, the Potency result was “inactive”.

Consider `CCCN1C=CN(C)C1`, for which the Potency entry is “inactive”.

For `CC(C)(Oc1ccc(Cl)cc1)C(=O)O`, the Potency result was “inactive”.

Take `c1ccc2ncccc2c1`: the Potency entry was “inactive”.
